# According to the supplement of paper PMC11417369:
# ± gives the standard deviation of the averaged measurements. In all, about 25,000 sequences were measured (“ln(normalized median fluorescence intensity)”: median about 8.6, highest 2% from about 10 on). This is one part of a sample in which the highest values are shown more often than they occur.
# Tested on: PfAP2-EXP AP2 domain (GST-tagged)
# Assay: gcPBM binding intensity (ln(normalized median fluorescence intensity)); higher = stronger DNA binding
# Method in brief: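 Each value is the highest Masliner-normalised natural-log median intensity across replicate spots of either orientation of a probe. The probes were primer-extended double-stranded 36-bp intergenic genomic sequences on an Agilent 4 × 180k array, alongside negative controls, exposed for 1 h to GST-tagged P. falciparum DNA-binding domains expressed in E. coli. Bound protein was picked up with Alexa488 anti-GST antibody and scanned at 488 nm.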
row,Sequence,gcPBM binding intensity (ln)
1,AAATTAATATTATGTGCATGCACAAAGAGGAACGAC [TGCATGCA_site754],10.7 ± 0.18
2,AATAATATCATTTAGACACACACTCTTACAATATGT [CACACA_site8832],8.61 ± 0.45
3,TACATCTTACTACTTATAATATAATATAGTATGAAT [TGCATGCA_negctrl_site8],8.21 ± 0.43
4,GTAAGTTGTGCATTCACACACATATAAATATAAATA [CACACA_site7536],8.66 ± 0.24
5,TTATATTATTTTTATACATGCATTTCTATATATTTT [TGCATGCA_site164],9.2 ± 0.3
6,TTACATATGGTTAGTAGTACATATATAAATGTAAAT [XGTACX_site7206],8.62 ± 0.47
7,GCCATAAAAATATATACACACATAAAAAAAAATTAT [CACACA_site1176],8.36 ± 0.53
8,CATATAAATAAACACACACACACATATATATATATA [CACACA_site5309],10.2 ± 0.29
9,TAGAAATAAGAAAAATGTACATATAATATTGAAAGT [XGTACX_site3043],9.17 ± 0.35
10,ATTATATATGTATAAATATGCTATATATATATATAT [GTGCAC_negctrl_site430],10.3 ± 0.17
11,ATAAATAAAACAACAGTGCAATAAAATTAGTTGAGG,9.035 ± 0.021
12,AAAAAAAACGGACACACACACATACAAAATATATAT [CACACA_site4910],8.7 ± 0.38
13,AAAAACTTAATATTCACACATATATATATATATATA [CACACA_site5240],10.2 ± 0.45
14,TTCAAAAGATATATCGTGCACATATATATGATGAAA,9.35 ± 0.62
15,AGTGTATATAGAAACATACACACATATTAATTTTAC [CACACA_site3127],8.3 ± 0.28
16,TAATCATAAAAAAATACACACATATATAATATATAT [CACACA_site1983],8.51 ± 0.3
17,ATAATAAAAAAAATTAGTACATATATAAATATAAAT [XGTACX_site1937],8.3 ± 0.33
18,TCGGGAGGGGGGAAGCGTACATATATAAAATTATTA [XGTACX_site4683],10.4
19,TATTAATTATATTTATGTACATAATCATATTATTAT [XGTACX_site7938],8.55 ± 0.35
20,AATATATGTAAATGGACACACACATATATATATATA [CACACA_site9220],10 ± 0.28
21,AAGGTTTTGGGTTTTAATTAATTTAATATGATTATA [XGTACX_negctrl_site147],8.46 ± 0.59

row,Sequence,gcPBM binding intensity (ln)
1,AAAAGATAATTATGCACACACACACCCCCACCCAAC [CACACA_site2570],10.67 ± 0.099
2,AAAATTGTTATTTTATGTACTTATATTTATTTATTT [XGTACX_site3478],8.53 ± 0.27
3,AGGTACTTTTTTAAAACACACATATAATAAATACAC [CACACA_site4730],8.84 ± 0.28
4,TATATATATTTATATGCATGTAATATATTTGTATTG [TGCATGCA_site323],8.71 ± 0.3
5,ATGCATATATTTATGTGTACATATATTTGTAGGGGG [XGTACX_site6063],10.6 ± 0.19
6,AAAAATTTTATATTCACACACATATTTATATTTATA [CACACA_site6439],8.25 ± 0.27
7,TAAAAAATAAGATATACACACATATATTTATTTATA [CACACA_site7158],8.09 ± 0.52
8,TTATTCATACAATATCGTACATATATATATATATAT [XGTACX_site1185],10.2 ± 0.33
9,TCTGGATTGGATTACAAGAAAATAAAATATAAAATA [CACACA_negctrl_site122],8.38 ± 0.4
10,AAAAATATAATATAATGTACACAAAAAAAAAAAATC [XGTACX_site1427],8.73 ± 0.49
11,CATATATAATAATATTGTACATATATAATAATAATA [XGTACX_site3338],8.4 ± 0.35
12,TTGTTAATGGTACGAACACACATATAAAGATGCATA [CACACA_site2044],8.64 ± 0.54
13,TTTATTATATTTTTTTGTACATATTGATGTATATAA [XGTACX_site6527],8.59 ± 0.28
14,ATAAAAAGGAAACACACACACACACCCATATATATA [CACACA_site904],8.73 ± 0.44
15,TATATATATAAATACACACACACACCCCAAAGCGTA [CACACA_site4211],9.18 ± 0.46
16,CATATAATAAATAATACACACATATTGTAAATATAT [CACACA_site5734],8.43 ± 0.44
17,AAAAAAAAAAAAAAAAGGGGGGGAGGGATTGAAAAA [CACACA_negctrl_site193],10.22 ± 0.042
18,AATAAATAGATATATACACACATATATGTGTACATA [CACACA_site7476],8.37 ± 0.29
19,TACATACATAAACACACACACACATATATATATATA [CACACA_site8953],10.1 ± 0.35
20,TAATTTAAAATATATAGTACACACGTGAACACAAAT [XGTACX_site792],8.89 ± 0.45
21,CACTAAACATATACACGTACATGCAACGGATTTTTT [XGTACX_site461],8.74 ± 0.3

row,Sequence,gcPBM binding intensity (ln)
1,ATATATATATATATATGTACATATTTTATTTAATTT [XGTACX_site1807],10.2 ± 0.28
2,ATAATATCATAATATTGTACATATTTTATTTTAAAT [XGTACX_site1115],8.36 ± 0.29
3,CAAGTAGATATTATACGTACATATATATATATATAT [XGTACX_site8349],10.2 ± 0.32
4,ATATATATATATAAATGTACAGGCTTATCTCTTATT [XGTACX_site1828],10.2 ± 0.12
5,TTTTATTATATATATTGTACATATATTTTTATTTTT [XGTACX_site1564],8.62 ± 0.33
6,CCCGTAAATTATGAGTGTACGTTATTTTTTAAAATG [XGTACX_site3946],8.81 ± 0.49
7,GTGTAGTTAAAAAAAAGTACAGATTTTTTTTTTTTT [XGTACX_site849],8.43 ± 0.092
8,ATAAAAAATTTAAGTATTTTTTACAAACCTATAAAT [GTGCAC_negctrl_site51],8.18 ± 0.38
9,ATATATATATATATATGTACTAAATATTCATCCTTA [XGTACX_site6039],10.2 ± 0.3
10,ATGTTTATTTATTTATGTACTTATATATTTATATAT [XGTACX_site7924],8.78 ± 0.34
11,ATAAAATGAACCTTTTGTACATATATATATATATAT [XGTACX_site4610],10.1 ± 0.57
12,TACATATATATATACACACATACATATATATACGCA [CACACA_site792],8.45 ± 0.34
13,ATAGATATACATATCACACATATATATATATATATA [CACACA_site4985],10.2 ± 0.23
14,GGATAAAATGCTACGAGTACATAAGCATTTTTCCCT [XGTACX_site7796],8.73 ± 0.35
15,AAAAAAAAAAAAAAATATAAATATATATATATATAT [GTGCAC_negctrl_site28],10 ± 0.28
16,ATATTGAAATGTTAATAGAAATATATGGTTAAATTG [XGTACX_negctrl_site212],8.34 ± 0.34
17,AATATTATAAATGTCACACATATATTCAAATATATA [CACACA_site4736],8.29 ± 0.38
18,TCTTTTAAACAGTACACACACACATATATATATATA [CACACA_site924],10.3 ± 0.22
19,TAAGGATGAATCCTTTGTACATATATATATATATAT [XGTACX_site1242],10.2 ± 0.28
